# Source: PubChem
# The list is not random: actives were taken first. Their share in the collection is about 4.3%.
# MITF act – MITF TRPM1 promoter activation in melanoma cells; hit rate 0.75% among 300,000; SK-MEL-5 TRPM1-promoter luciferase, 24 h; % of positive control, neutral wells = 0; activation, % at 12.5 µM;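 active = mean activation of at least 80% with every replicate also reaching 80%; inconclusive = mean reaches 80% but some replicate falls short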;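 note: 0% = neutral control wells and 100% = parthenolide positive control wells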
# Wnt bcat act – activates Wnt/beta-catenin signaling in a reporter cell assay; activator, plate reader; activation, % at 9.35 µM; hit rate 1.2% among 300,000; in the data active = activation above about 30%, passing the limit was not always enough; inconclusive = no clear call, values can overlap the other calls;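 note: 0% = neutral control wells and 100% = positive control wells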
# HSF-1 act – increases HSF-1 driven luciferase reporter signal; NIH3T3-HGL HSF-1 luciferase reporter, MG132, 8 h; 100% = twice DMSO control signal; activation, % at 9 µM; hit rate 1.7% among 300,000;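 active = mean replicate activation of at least 50% with a set share of replicates each reaching 50%; inconclusive = only one of those two conditions met; inactive = mean below 50% and too few replicates reaching it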;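 note: 0% = median of the neutral control wells and 100% = twice that signal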
# esBAF inh – inhibitors of esBAF chromatin remodeling in mouse ES cells | Bmi1-luciferase knock-in reporter, 24 h; 100% = twice the neutral-well signal | reporter increase, % at 12.5 µM | hit rate 2% among 350,000 | AID 602393; in the data active = activation above about 40%; inconclusive = no clear call, values can overlap the other calls;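 note: 0% = median of the plate's neutral control wells and 100% = double that signal; a rise in the Bmi1 reporter signal indicates esBAF inhibition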
# HSF1 inhib – HSF1 inhibition; NIH3T3-HGL HSE-luciferase, MG132-induced, luminescence 8 h; active compounds read low; activity change, negative = inhibition, % at 7.5 µM (by protocol); hit rate 0.77% among 300,000; AID 2098;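 active = more than half of replicate wells show activity change below -50%, luminescence cut by over half; inconclusive = some wells, but at most half, below -50%; inactive = no replicate well below -50%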;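 note: luciferase reports HSF-1 transcriptional activity via heat shock element; 0% = median of DMSO wells and -100% = zero luminescence signal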
# SMARCA2 act – activators of SMARCA2 function. hit rate 1% among 370,000. activation, % at 9.1 µM. MG213 cells, MMTV-luciferase reporter, dexamethasone, overnight. AID 652017; in the data active = activation above about 7.8%;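 note: 0% = vehicle wells and 100% = reference activator wells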
# * = called active by the depositor; ? = inconclusive; . = no result shown.
SMILES,MITF act,Wnt bcat act,HSF-1 act,esBAF inh,HSF1 inhib,SMARCA2 act
COc1ccc(C=C2C(=O)OC(C)(C)OC2=O)cc1OC,7,3,13,4,-4,0
O=C(Oc1cc(=O)oc2c1c(=O)n1c3c(cccc23)CC1)c1ccc(F)cc1,.,2,-75,.,-67*,-1
COC(=O)Nc1nnc(-c2ccncc2)s1,-3,.,-2,-1,-1,-2
Cc1ccc(C(=O)Nc2ccc(N3CCN(C)CC3)cc2)cc1C,5,1,-56,-48,-51*,0
COC(CNC(=O)c1ccc2c3c(onc13)-c1ccccc1C2=O)OC,.,71*,41,.,31,2
COCC(=O)Nc1ccc2c(c1)OC[C@@H](C)N(C(=O)c1ccccn1)C[C@@H](C)[C@H](OC)CN(C)C2=O,.,.,.,4,.,.
C[C@H]1CN([C@@H](C)CO)C(=O)c2cc(N(C)C)ccc2O[C@H]1CN(C)C,.,.,.,1,.,.
CO[C@@H]1CN(C)C(=O)c2cc(NC(=O)c3ccccc3)ccc2OC[C@@H](C)N(C(=O)CN(C)C)C[C@H]1C,.,.,.,1,.,.
CCCNC(=O)N1[C@H](CO)[C@H](c2ccccc2)[C@@H]1CNC(=O)c1ccc(F)cc1,.,.,.,3,.,.
O=C(CN(C(=O)c1csnn1)c1ccc(F)c(Cl)c1)NCc1ccc(F)cc1,2,-1,72*,.,23,-1
NC(=O)c1ccc(N=Cc2c(O)ccc3ccccc23)cc1,.,3,0,.,-6,-4
CN1C(=O)c2cc(NC(=O)Nc3ccccc3Cl)ccc2OC[C@@H]2O[C@@H](CC(=O)NCCCN3CCOCC3)CC[C@@H]21,.,.,.,5,.,.
CN(C)CC(=O)Nc1ccc2c(c1)[C@H]1C[C@@H](CC(=O)NCc3cccc(F)c3)O[C@@H](CO)[C@H]1O2,.,.,.,0,.,.
O=C(Nc1ccccc1N1CCOCC1)c1ccc2ccccc2n1,.,40*,27,59*,14,6
CCN1CCN(CCNC(=O)CCCCCn2c(=O)[nH]c3cc(C(=O)OC)ccc3c2=O)CC1,2,.,-65,-3,-54*,-1
Cc1ccc(SCC(=O)Nc2ccc(-c3nnc(-c4ccco4)o3)cc2)cc1,13,.,78*,.,44,-1
CCCNC(=O)N[C@@H]1CC[C@@H](CCn2cc(C3CCCC3)nn2)O[C@H]1CO,.,.,.,-2,.,.
COc1ccc(NC(=O)Nc2ccc3c(c2)C(=O)N([C@@H](C)CO)C[C@@H](C)[C@H](CN(C)Cc2ccc(-c4ccccc4)cc2)O3)cc1,.,.,.,-1,.,.
COc1cc(/C=C2\CC(C(C)(C)C)C/C(=C\c3cc(OC)c(OC)c(OC)c3)C2=O)cc(OC)c1OC (centres undefined),-82,-15,53*,-56,41,-2
COc1cc(/C=N/NS(=O)(=O)c2ccc3ccccc3c2)ccc1OCCN1CCOCC1,-11,-6,-8,3,-6,10*
COc1ccc(OCCNc2cc(Cl)ccc2[N+](=O)[O-])cc1,9,-1,-5,13,1,-2
CCSc1nnc(-c2c[nH]c3ccccc23)o1,45,.,30,49*,21,.
COc1ccccc1CN1[C@H](CO)[C@H]2c3ccccc3N(C(=O)c3ccncc3)C[C@H]21,.,.,.,-7,.,.
O=C(NNc1ccccc1F)c1ccccc1,.,3,-1,.,-1,1
CC(C)(C)c1ccc(/C=C/C(=O)N2CCCCC2)cc1,101*,33*,4,47*,-2,3
SMILES,MITF act,Wnt bcat act,HSF-1 act,esBAF inh,HSF1 inhib,SMARCA2 act
C[C@@H]1CN([C@@H](C)CO)C(=O)c2cc(NS(=O)(=O)c3ccc(F)cc3)ccc2O[C@H]1CN(C)Cc1ccc2c(c1)OCO2,.,.,.,2,.,.
O=C(NC(=S)Nc1nc(-c2ccc([N+](=O)[O-])cc2)cs1)c1ccco1,23,18,-2,54*,6,3
O=C(Cc1ccccn1)NCC[C@H]1CC[C@@H](NC(=O)c2ccccc2F)[C@H](CO)O1,.,.,.,0,.,.
CCOC(=O)C1(Cc2cccc(OC)c2)CCCN(C(=O)c2cc(C)on2)C1 (centres undefined),31,12,16,48*,14,1
C[C@H](NC(=O)c1ccccc1Cl)C(=O)NCCc1ccc(S(N)(=O)=O)cc1,-1,-1,56*,5,7,-2
CS(=O)(=O)N1[C@H](CO)[C@@H](c2ccc(C#Cc3cccc(F)c3)cc2)[C@@H]1C#N,.,.,.,-30,.,.
CN(C)c1ncnc2c1ncn2C1OC(CO)C(O)C1O (centres undefined),-41,.,-30,-16,-31,-2
O=C(/C=C/c1ccc(N2CCCCC2)c([N+](=O)[O-])c1)c1ccc(O)cc1,13,?,75*,60*,86,5
Cc1cccc(S(=O)(=O)N2CCCCN3[C@H](C2)[C@H](c2ccc(C#C[C@H](C)O)cc2)[C@@H]3CO)c1,.,.,.,11,.,.
CCOC(=O)c1ccc(N=NN(C)C)cc1,99*,1,-3,.,11,0
CCc1nnc(N/N=C/c2cc(Br)c(O)cc2O)n1N,-9,-1,57*,-6,40,1
Cn1c(=NC(=O)c2ccc(S(=O)(=O)N3CCCc4ccccc43)cc2)sc2cc(S(C)(=O)=O)ccc21,-7,4,-6,.,-9,1
Cc1ccc(NC(=O)CO/N=C/c2ccc(N(C)C)cc2)cc1,22,-4,11,.,-4,0
Cc1ccc(OCc2cc(C(=O)N(CCO)Cc3cccs3)no2)cc1C,86*,27,48,84*,31,3
Cc1cc(N2CCCC2)c(F)cc1/C=C\[N+](=O)[O-],-17,-3,207*,.,160,-1
O=C(NC(=S)Nc1ccccc1Br)c1cccnc1,.,-2,15,8,21,-2
N#Cc1c(SCc2ccc(Cl)cc2)sc(C(=O)c2ccccc2)c1N,3,.,3,2,1,-1
CC(=O)OC(C)C(=O)NS(=O)(=O)c1ccc(C)cc1 (centres undefined),8,.,71*,.,38,-5
O=C(/C=C/c1ccccc1)NC(=S)Nc1ccccc1O,26,7,59*,33,32,0
CC(=O)Nc1ccc(C(=O)COC(=O)C2CC2)c(F)c1,126*,38*,.,40,.,3
